# Measured values as given in PubChem BioAssay (EPA / NIEHS).
# Where “and” joins values, the source holds several entries; their conditions need not be identical. Identical values can stand only once. Where a structure was tested more than once in an assay, its records may differ in their call. Calls of active or inactive are those of the source. How the source made its calls: active means hit-call score of the fitted dose curve at least 0.9, where 1 is the maximum; inactive means score below 0.9.
# Experiments:
# [1] = ATG_RORE_CIS: Attagene CIS-FACTORIAL HepG2 Assay for human RAR-related Orphan Receptor Element (RORE) (AID 2282959); conditions: HepG2 Attagene cis-factorial RORE reporter, mRNA; actives raise or lower the signal
# Method in brief: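 HepG2 cells transiently transfected with multiple cis-element reporter transcription units, exposed to chemical for 24 h. Reporter mRNA quantified by RT-PCR, 6-FAM primer-extension labeling, HpaI digestion and capillary electrophoresis; bidirectional fit versus DMSO baseline.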
# [2] = biological target: Transcription factor Sp1 (Homo sapiens) (UniProt P08047); test: ATG_Sp1_CIS: Attagene CIS-FACTORIAL HepG2 Assay for human Specificity Protein 1 (Sp1) (AID 2282961); conditions: HepG2 Sp1 cis-reporter transcription, actives raise or lower the signal
# Method in brief: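 HepG2 cells transiently transfected with multiple reporter transcription units driven by cis-regulatory elements; Sp1-responsive reporter mRNA measured 24 h after dosing by RT-PCR and capillary electrophoresis fluorescence, fitted bidirectionally against DMSO baseline.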
# [3] = ATG_SREBP_CIS: Attagene CIS-FACTORIAL HepG2 Assay for human Sterol Regulatory Element Binding (SREBP) (AID 2282962); conditions: HepG2 Attagene cis-factorial SREBP reporter, mRNA; actives raise or lower the signal
# Method in brief: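 In this cis-format assay, HepG2 liver cells express reporters controlled by promoter elements responsive to native transcription factors. Exposure lasts 24 h; reporter mRNA fluorescence from capillary electrophoresis gives the signal, fitted bidirectionally against DMSO.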
# [4] = biological target: Signal transducer and activator of transcription 3 (Homo sapiens) (UniProt P40763); test: ATG_STAT3_CIS: Attagene CIS-FACTORIAL HepG2 Assay for human Signal Transducer and Activator of Transcription 3 (STAT3) (AID 2282963); conditions: HepG2, Attagene cis-factorial STAT3 reporter transcription; actives raise or lower the signal
# Method in brief: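 Readout: fluorescent reporter mRNA fragments resolved by capillary electrophoresis. Setup: HepG2 transfected with MRTUs reporting endogenous transcription-factor activity, dosed 24 h. Gain or loss of signal fitted bidirectionally against DMSO control.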
# [5] = ATG_TA_CIS: Attagene CIS-FACTORIAL HepG2 Assay for human TA Basal Promoter (AID 2282964); conditions: HepG2 Attagene CIS-factorial TA basal promoter reporter; actives raise or lower the signal
# Method in brief: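 HepG2 cells transiently transfected with multiplexed cis-promoter reporter units, dosed 24 h. Reporter mRNA measured by RT-PCR, 6-FAM labelling, HpaI digestion and capillary electrophoresis; bidirectional fit versus DMSO baseline, serving as background control.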
# [6] = ATG_TCF_b_cat_CIS: Attagene CIS-FACTORIAL HepG2 Assay for human T-Cell-Factor with beta-catenin (TCF/b-cat) (AID 2282965); conditions: HepG2 TCF/beta-catenin cis-reporter transcription, actives raise or lower the signal
# Method in brief: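 HepG2, transient MRTU transfection, cis-element-driven reporters (endogenous TFs). 24 h compound exposure. Readout: reporter mRNA by RT-PCR + 6-FAM primer extension, HpaI digest, capillary electrophoresis. Gain/loss fit vs DMSO baseline.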
# [7] = ATG_TAL_CIS: Attagene CIS-FACTORIAL HepG2 Assay for human TAL Basal Promoter (AID 2282966); conditions: HepG2 Attagene cis-factorial TAL promoter reporter; actives raise or lower the signal;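 further: background control endpoint measuring basal TAL promoter reporter mRNA not a specific factor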
# Method in brief: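 After 24 hours of chemical exposure, transfected HepG2 cells yielded RNA that was converted to 6-FAM-labelled, HpaI-digested reporter fragments for capillary electrophoresis. Values derive from bidirectional fitting against DMSO controls.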
# [8] = ATG_VDRE_CIS: Attagene CIS-FACTORIAL HepG2 Assay for human Vitamin D Receptor Element (VDRE) (AID 2282968); conditions: HepG2 VDRE cis-reporter transcription, actives raise or lower the signal
# Method in brief: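 Transient MRTU transfection of HepG2, 24 h compound exposure. Readout: reporter transcripts via RT-PCR and capillary electrophoresis, fluorescence. Bidirectional fit vs DMSO.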
# [9] = ATG_TGFb_CIS: Attagene CIS-FACTORIAL HepG2 Assay for human Transforming Growth Factor (TGF) (AID 2282967); conditions: HepG2 Attagene CIS TGFb reporter, mRNA transcription; actives raise or lower the signal
# Method in brief: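 HepG2 cells transiently transfected with cis-promoter-driven multiplexed reporter units; 24 h compound exposure. Reporter mRNA measured by RT-PCR, 6-FAM labeling, HpaI digestion and capillary electrophoresis; bidirectional fit versus DMSO baseline.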
# [10] = ATG_Sox_CIS: Attagene CIS-FACTORIAL HepG2 Assay for human SRY-box transcription factor (SOX) (AID 2282960); conditions: HepG2 Attagene cis-factorial SOX reporter, mRNA; actives raise or lower the signal
# Method in brief: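 HepG2 cells transiently transfected with cis-element-driven multiple reporter transcription units, dosed 24 h; reporter mRNA measured by RT-PCR, FAM labelling, HpaI digestion and capillary electrophoresis. Bidirectional fit versus DMSO baseline.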
# Signal transducer and activator of transcription 3 (Homo sapiens), sequence (P40763 whole entry, looked up, the tested form may be a part): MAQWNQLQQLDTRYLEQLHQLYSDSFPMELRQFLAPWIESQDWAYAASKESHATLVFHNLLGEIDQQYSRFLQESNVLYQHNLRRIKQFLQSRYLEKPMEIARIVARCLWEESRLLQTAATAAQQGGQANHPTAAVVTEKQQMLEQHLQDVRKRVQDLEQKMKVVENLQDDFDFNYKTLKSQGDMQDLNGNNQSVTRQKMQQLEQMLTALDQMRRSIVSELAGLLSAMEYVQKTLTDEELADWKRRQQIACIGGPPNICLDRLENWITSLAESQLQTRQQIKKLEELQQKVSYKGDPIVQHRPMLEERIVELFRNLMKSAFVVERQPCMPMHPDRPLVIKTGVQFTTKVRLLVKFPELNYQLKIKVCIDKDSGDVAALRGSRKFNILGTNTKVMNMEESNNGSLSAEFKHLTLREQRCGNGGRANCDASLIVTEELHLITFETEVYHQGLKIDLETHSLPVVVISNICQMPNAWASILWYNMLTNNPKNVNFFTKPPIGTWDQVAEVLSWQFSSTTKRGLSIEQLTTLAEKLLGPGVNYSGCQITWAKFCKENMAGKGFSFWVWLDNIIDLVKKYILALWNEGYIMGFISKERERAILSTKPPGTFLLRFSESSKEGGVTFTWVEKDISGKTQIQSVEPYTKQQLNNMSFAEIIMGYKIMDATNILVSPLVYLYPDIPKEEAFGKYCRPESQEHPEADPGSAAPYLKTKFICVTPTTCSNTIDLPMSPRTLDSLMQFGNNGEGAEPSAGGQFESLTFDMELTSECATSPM
# Transcription factor Sp1 (Homo sapiens), sequence (P08047 whole entry, looked up): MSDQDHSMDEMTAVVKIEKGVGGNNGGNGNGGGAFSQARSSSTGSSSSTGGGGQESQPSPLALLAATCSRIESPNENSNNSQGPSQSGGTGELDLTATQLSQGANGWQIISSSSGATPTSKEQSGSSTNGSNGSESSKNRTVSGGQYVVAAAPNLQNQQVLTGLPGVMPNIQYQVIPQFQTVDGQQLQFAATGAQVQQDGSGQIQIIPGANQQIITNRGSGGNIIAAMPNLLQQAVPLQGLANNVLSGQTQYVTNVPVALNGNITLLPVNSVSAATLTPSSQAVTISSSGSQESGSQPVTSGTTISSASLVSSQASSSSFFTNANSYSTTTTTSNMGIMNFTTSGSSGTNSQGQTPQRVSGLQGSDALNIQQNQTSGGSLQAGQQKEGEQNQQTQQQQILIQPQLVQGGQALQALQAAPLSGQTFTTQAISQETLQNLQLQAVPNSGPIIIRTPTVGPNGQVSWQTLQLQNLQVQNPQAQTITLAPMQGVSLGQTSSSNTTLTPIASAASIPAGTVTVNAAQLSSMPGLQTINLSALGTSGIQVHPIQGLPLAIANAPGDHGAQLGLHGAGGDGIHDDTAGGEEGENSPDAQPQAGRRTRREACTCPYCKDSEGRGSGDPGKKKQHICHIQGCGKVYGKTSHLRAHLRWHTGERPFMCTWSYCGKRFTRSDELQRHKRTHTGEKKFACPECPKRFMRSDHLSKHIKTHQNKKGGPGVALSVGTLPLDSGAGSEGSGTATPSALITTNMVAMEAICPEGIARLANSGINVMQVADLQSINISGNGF
Compound,outcome [1],outcome [2],outcome [3],outcome [4],outcome [5],outcome [6],outcome [7],outcome [8],outcome [9],AC50 [3],outcome [10],AC50 [2],AC50 [10],AC50 [5],AC50 [6],AC50 [9],AC50 [8],AC50 [7]
OCC(F)(F)C(F)(F)C(F)(F)C(F)(F)C(F)(F)C(F)(F)C(F)(F)C(F)(F)C(F)(F)C(F)(F)C(F)(F)F,inactive,inactive,inactive,inactive,inactive,inactive,inactive,inactive,–,–,–,–,–,–,–,–,–,–
CCN(CC)CC,inactive,inactive,inactive,inactive,inactive,inactive,inactive,inactive,inactive,–,–,–,–,–,–,–,–,–
CCCCCCCCCCCCOC(=O)c1cc(O)c(O)c(O)c1,inactive,inactive,–,inactive,inactive,inactive,inactive,inactive,–,2.85 µM (active),–,–,–,–,–,–,–,–
O=C(O)CCC(F)(F)C(F)(F)C(F)(F)C(F)(F)C(F)(F)F,inactive,inactive,inactive,inactive,inactive,inactive,inactive,inactive,inactive,–,–,–,–,–,–,–,–,–
C=COC(=O)C(C)(C)CCCCCC,–,inactive,inactive,inactive,inactive,inactive,inactive,inactive,inactive,–,inactive,–,–,–,–,–,–,–
CCOC=C(C(=O)OCC)C(=O)OCC,inactive,inactive,inactive,inactive,inactive,inactive,inactive,inactive,inactive,–,–,–,–,–,–,–,–,–
CCC1CO1 (stereo unspecified),inactive,inactive,inactive,inactive,inactive,inactive,inactive,inactive,inactive,–,–,–,–,–,–,–,–,–
CCO[Si](CCC1CCC2OC2C1)(OCC)OCC (stereo unspecified),inactive,inactive,inactive,inactive,inactive,inactive,inactive,inactive,inactive,–,–,–,–,–,–,–,–,–
Cc1cc(C(C)(C)C)c(O)c(C(C)(C)C)c1,–,–,–,inactive,inactive,inactive,inactive,–,inactive,33.4 µM (active) and 60 µM (active),inactive,52.3 µM (active) and 97 µM (active),–,–,–,–,–,–
CN(C)c1ccc(C(=C2C=CC(=[N+](C)C)C=C2)c2ccccc2)cc1,–,inactive,inactive,inactive,inactive,–,inactive,–,inactive,9.9 µM (active),inactive,1.43 µM (active),1.36 µM (active),0.752 µM (active),2.07 µM (active) and 2.43 µM (active),1.85 µM (active),1.82 µM (active) and 1.3 µM (active),–
CC(C)CCOCCC(C)C,–,inactive,inactive,inactive,inactive,inactive,inactive,inactive,inactive,–,inactive,–,–,–,–,–,–,–
O=C1OC(=O)C(F)(F)C1(F)F,inactive,inactive,inactive,inactive,inactive,inactive,inactive,inactive,inactive,–,–,–,–,–,–,–,–,–
CCc1cccc(CC)c1N(COC)C(=O)CS(=O)(=O)O,inactive,inactive,inactive,inactive,inactive,inactive,inactive,–,–,–,–,–,–,–,–,–,5.6 µM (active),–
c1cc2cccc3c4cccc5cccc(c(c1)c23)c54,–,inactive,inactive,inactive,inactive,inactive,inactive,inactive,inactive,–,inactive,–,–,–,–,–,–,–
O=S(=O)(O)c1ccccc1,inactive,inactive,inactive,inactive,inactive,inactive,inactive,inactive,inactive,–,–,–,–,–,–,–,–,–
O=C1c2ccccc2C(=O)c2c(O)c(O)cc(O)c21,inactive,inactive,inactive,inactive,inactive,inactive,inactive,inactive,inactive,–,–,–,–,–,–,–,–,–
O=CC(F)(F)C(F)(F)C(F)(F)F,inactive,inactive,inactive,inactive,inactive,inactive,inactive,inactive,inactive,–,–,–,–,–,–,–,–,–

Compound,outcome [1],outcome [2],outcome [3],outcome [4],outcome [5],outcome [6],outcome [7],outcome [8],outcome [9],AC50 [3],outcome [10],AC50 [2],AC50 [10],AC50 [5],AC50 [6],AC50 [9],AC50 [8],AC50 [7]
CCCCCCCCCCCC,–,inactive,inactive,inactive,inactive,inactive,inactive,–,inactive,–,inactive,–,–,–,–,124 µM (active),–,–
O=c1cc(-c2ccccc2)oc2ccc3ccccc3c12,inactive,inactive,inactive,inactive,inactive,inactive,inactive,inactive,inactive,–,–,–,–,–,–,–,–,–
c1ccc2c(c1)CCC2,inactive,inactive,inactive,inactive,inactive,inactive,inactive,inactive,inactive,–,–,–,–,–,–,–,–,–
CNNCc1ccc(C(=O)NC(C)C)cc1,–,inactive,inactive,inactive,inactive,inactive,inactive,inactive,inactive,–,inactive,–,–,–,–,–,–,–
C=CC(=O)OCCC(F)(F)C(F)(F)C(F)(F)C(F)(F)C(F)(F)C(F)(F)F,inactive,inactive,inactive,inactive,inactive,inactive,inactive,inactive,–,–,–,–,–,–,–,–,–,–
O=C(NO)c1ccccc1,–,inactive,inactive,inactive,inactive,–,–,inactive,inactive,–,inactive,–,–,76.7 µM (active),18.9 µM (active) [middle of 4 runs],27.5 µM (active) and 26.7 µM (active),–,75.5 µM (active) [middle of 4 runs]
CCO[Si](C)(C)OCC,inactive,inactive,inactive,inactive,inactive,inactive,inactive,inactive,inactive,–,–,–,–,–,–,–,–,–
CCOC(=O)CN[C@@H](C(=O)N1CC[C@H]1C(=O)NCc1ccc(/C(N)=N/O)cc1)C1CCCCC1,inactive,inactive,inactive,inactive,inactive,inactive,inactive,inactive,inactive,–,–,–,–,–,–,–,–,–
FC(F)(F)C1(F)C(F)(F)C(F)(F)C(F)(F)C(F)(C(F)(F)F)C1(F)F (stereo unspecified),inactive,inactive,inactive,inactive,inactive,inactive,inactive,inactive,inactive,–,–,–,–,–,–,–,–,–
NC(=NCCCCCCN=C(N)/N=C(\N)Nc1ccc(Cl)cc1)/N=C(\N)Nc1ccc(Cl)cc1,–,inactive,inactive,inactive,inactive,inactive,inactive,–,–,23.3 µM (active),inactive,159 µM (active) and 23.3 µM (active),22.1 µM (active) and 25.5 µM (active),–,23 µM (active) and 25.4 µM (active),–,–,119 µM (active)
CCCCCC(C)OC(=O)COc1ccc(Cl)c2cccnc12 (stereo unspecified),inactive,inactive,inactive,inactive,inactive,inactive,inactive,inactive,inactive,–,–,–,–,–,–,–,–,–
CCC(=O)C=Cc1ccc(OC)cc1,–,inactive,inactive,inactive,inactive,inactive,inactive,–,inactive,–,–,–,70.4 µM (active),–,–,–,65.6 µM (active),–
Oc1c(Cl)ccc(Cl)c1Cl,–,inactive,inactive,inactive,inactive,inactive,inactive,inactive,inactive,–,–,–,–,–,–,–,–,–
CC1=CC(=O)c2ccccc2C1=O,–,inactive,inactive,inactive,inactive,inactive,inactive,inactive,inactive,–,inactive,–,–,–,–,–,–,–
CCCCC=O,–,inactive,inactive,inactive,inactive,inactive,inactive,inactive,inactive,–,inactive,–,–,–,–,–,–,–
C=CCOCC(CO)(CO)CO,–,inactive,inactive,inactive,inactive,inactive,inactive,inactive,inactive,–,inactive,–,–,–,–,–,–,–
